High-throughput results from PubChem BioAssay.
An excerpt weighted towards active compounds, which were near 4.1% of everything screened.
AmpC inh no detg: inhibitors of E. coli AmpC beta-lactamase without detergent; P00811; AmpC nitrocefin hydrolysis, absorbance 480 nm, 0.0001% Triton; Potency, µM (highest dose often 57.1 µM), most hits filed as inhibitors; 330,000 tested, 0.52% active; note: nearly all actives have a fitted effect of over 20% in size
Target sequence (P00811 whole entry, looked up): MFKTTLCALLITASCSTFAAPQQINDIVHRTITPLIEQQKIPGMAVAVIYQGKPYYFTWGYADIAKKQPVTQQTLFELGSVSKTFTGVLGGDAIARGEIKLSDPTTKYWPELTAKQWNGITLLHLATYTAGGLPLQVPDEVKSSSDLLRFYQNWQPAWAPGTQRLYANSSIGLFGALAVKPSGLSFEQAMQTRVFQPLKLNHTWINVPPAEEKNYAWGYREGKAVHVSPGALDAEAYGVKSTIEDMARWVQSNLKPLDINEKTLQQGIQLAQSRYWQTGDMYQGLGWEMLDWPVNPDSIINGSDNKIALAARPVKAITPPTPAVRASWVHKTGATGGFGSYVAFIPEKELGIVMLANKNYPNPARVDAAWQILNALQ
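20 mM phosphate pH 7.0 + 0.01% (detergent screen) or 0.0001% Triton X-100; 5.3 nM AmpC reagent; cpd preinc 15 min RT; nitrocefin (800 uM stock) to start; A480 q20 s × 4 min; Activity was normalised to no-enzyme and no-compound control wells.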
AMA1 RON2 block: AMA1-RON2 (P. falciparum) interaction inhibition. AlphaScreen AMA1-biotinylated RON2 peptide binding. AID 720542. Potency, µM (titrated, usually from 58.2 µM), actives largely listed as inhibitors. 360,000 tested, 0.2% active; note: nearly all actives have a fitted effect of over 45% in size
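AMA1 (3D7) with his tag at 25 nM final met compounds first, then biotinylated RON2 peptide at 25 nM; detection used donor plus acceptor beads, 10 µg/mL apiece, read by AlphaScreen after 30 min at room temperature.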
Sm TGR inh: inhibitors of Schistosoma mansoni thioredoxin glutathione reductase. Q962Y6. purified TGR, DTNB reduction, TNB absorbance 405 nm. Potency, µM (titrated, usually from 114 µM), usual class: inhibitors. 360,000 tested, 3% active; note: nearly all actives have a fitted effect of over 60% in size
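Kinetic colorimetric format: TGR-catalysed, NADPH-driven DTNB reduction monitored via TNB absorbance. Enzyme dispensed at 20 nM; compound exposure 15 min at room temperature before reaction start.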
FMDV antiviral: blocks foot and mouth disease virus; FMDV antiviral cell-based qHTS; Potency, µM (series often up to 57.9 µM), most hits filed as inhibitors; 410,000 tested, 1.2% active; AID 1159524; calls by dose curve; tested in HEK293T cells; note: read-out not given here; nearly all actives have a fitted effect of over 45% in size
AmpC detergent: inhibitors of E. coli AmpC beta-lactamase with detergent; P00811; AmpC hydrolysis of nitrocefin, absorbance 480 nm, 0.01% Triton; Potency, µM (top dose mostly 114 µM), usual class: inhibitors; 370,000 tested, 0.041% active; note: nearly all actives have a fitted effect of over 25% in size
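20 mM phosphate pH 7.0 + 0.01% (detergent screen) or 0.0001% Triton X-100; 5.3 nM AmpC reagent; cpd preinc 15 min RT; nitrocefin (800 uM stock) to start; A480 q20 s × 4 min; Activity was normalised to no-enzyme and no-compound control wells.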
Hits are given with their value; [ ] = another dose, or the depositor's remark. Unless noted, calls come from the whole dose curve; as a rule, active = well fitted curve in the direction sought with a large enough effect; inconclusive = small, poorly fitted or top-dose-only effect, or another doubt; inactive = no such curve, though single readings can be large; an effect the other way counts as inactive or inconclusive.

`C#CCN(C[C@@H]1[C@@H](OC(=O)NCCCCCC)[C@@H](OC(=O)NCCCCCC)Cn2c(=O)ccc(=O)n21)S(=O)(=O)c1ccc(C)cc1` gave AMA1 RON2 block inactive and FMDV antiviral 13µM.
For Cc1c(C#N)c(NC(=O)CCl)n(Cc2ccccc2)c1C the results were AmpC inh no detg inactive, AMA1 RON2 block inactive, Sm TGR inh 3.2µM, FMDV antiviral 11µM and AmpC detergent inactive.
CC(=O)c1ccc(N2CCN(S(=O)(=O)c3ccc(-c4cc(C(F)(F)F)on4)s3)CC2)cc1 was read as Sm TGR inh inactive, FMDV antiviral inactive and AmpC detergent inactive.
Cc1ccc(/C=c2\sc3nc(-c4ccccc4Br)nn3c2=O)o1 was read as AmpC inh no detg inactive, AMA1 RON2 block inactive, Sm TGR inh 44.7µM, FMDV antiviral inactive and AmpC detergent inconclusive.
Screening Cc1cc(N2CCN(C(=O)c3ccoc3)CC2)n2nc(-c3ccccc3)cc2n1 returned AMA1 RON2 block inactive and FMDV antiviral inconclusive.
O=[N+]([O-])/C(C(Cl)=C(Cl)Cl)=C(\Nc1ccc(F)cc1)n1cncn1 was read as AmpC inh no detg inactive, Sm TGR inh 8.9µM and AmpC detergent inactive.
For CCC(C)NC(=O)Cn1c(=O)n(-c2ccc(C)c(C)c2)c(=O)c2c(C)c(C(=O)N(CC)CC)sc21 (stereo not drawn) the results were Sm TGR inh inactive, FMDV antiviral inactive and AmpC detergent inactive.
COc1ccc(OC)c(-c2noc(CSc3nnc(Cc4ccccc4)n3-c3cccc(C)c3)n2)c1 was read as Sm TGR inh inactive, FMDV antiviral inactive and AmpC detergent inactive.
`Cc1ccc(CN2CCN(/N=C\C=C\c3ccccc3)CC2)cc1` gave AmpC inh no detg inactive, AMA1 RON2 block 13µM, Sm TGR inh inactive, FMDV antiviral inactive and AmpC detergent inactive.
Screening Cc1ccc(Cl)cc1NC(=O)c1cc2c(=O)n3cccc(C)c3nc2n1C returned Sm TGR inh inactive, FMDV antiviral inactive and AmpC detergent inactive.
O=C(CCSc1ccccc1)N1CCCC1 was read as AmpC inh no detg inactive, AMA1 RON2 block inactive, Sm TGR inh inactive, FMDV antiviral inactive and AmpC detergent inactive.
For CCC(Sc1nc2nccnc2c(=O)n1Cc1ccccc1Cl)C(=O)NC1CCCCC1 (stereo not drawn) the results were Sm TGR inh inactive, FMDV antiviral inactive and AmpC detergent inactive.
Screening O=C(NC1CCCC1)C(c1ccc(F)cc1)N(Cc1ccc(Cl)cc1)C(=O)CCl (stereo not drawn) returned AmpC inh no detg inactive, AMA1 RON2 block inactive, Sm TGR inh 2.82µM, FMDV antiviral inconclusive and AmpC detergent inconclusive.
CC(NC(=O)c1cccnc1)c1nnc2n1CCN(Cc1ccc(-c3ccccc3Cl)o1)CC2 (stereo not drawn) was read as FMDV antiviral inactive.
Screening O=C(CCl)N(C/C=C/c1ccccc1)c1ccc2c(c1)OCCO2 returned AmpC inh no detg inactive, AMA1 RON2 block inactive, Sm TGR inh 7.1µM, FMDV antiviral 25µM and AmpC detergent inactive.
`O=C1/C(=C/c2ccccn2)COc2ccccc21` gave AmpC inh no detg inactive, AMA1 RON2 block inactive, Sm TGR inh inconclusive, FMDV antiviral inconclusive and AmpC detergent inactive.
`C/C(=N\N=C(/N)SC1CC(=O)N(c2ccc(Br)cc2)C1=O)c1cccs1` (stereo not drawn) gave AmpC inh no detg inactive, AMA1 RON2 block inactive, Sm TGR inh 14µM, FMDV antiviral inactive and AmpC detergent inactive.
For CCOC(=O)c1cc(-c2ccccc2)n(CCC(=O)O)c1C the results were AmpC inh no detg inactive, AMA1 RON2 block inactive, Sm TGR inh inactive and AmpC detergent inactive.
For CN(C)c1ccc(/C=C2\CCC/C(=C\c3ccccc3)C2=O)cc1 the results were AmpC inh no detg inactive, AMA1 RON2 block inactive, Sm TGR inh inactive, FMDV antiviral inactive and AmpC detergent inconclusive.
`COc1ccc(C2=C(C)C(N3CCC(C(=O)Nc4ccc(F)cc4C)CC3)=NS2(=O)=O)cc1` gave Sm TGR inh inactive, FMDV antiviral inactive and AmpC detergent inactive.
For COC(=O)[C@@H](NC(=O)O[C@@H]1C(=O)c2cc(Br)ccc2O[C@H]1c1cccc(OC)c1)C(C)C the results were AmpC inh no detg inactive, Sm TGR inh inactive and AmpC detergent inconclusive.
For CCCCCCNC(=O)O[C@H]1Cn2c(=O)ccc(=O)n2[C@@H]2CN(S(=O)(=O)c3ccc(C)cc3)C[C@]12O the results were AMA1 RON2 block inactive and FMDV antiviral 18µM.
CNc1ccc(Br)cc(C(=O)/C=C/c2ccc(OC)cc2)c1=O was read as AmpC inh no detg inactive, AMA1 RON2 block inactive, Sm TGR inh 11.2µM, FMDV antiviral 15.8µM and AmpC detergent inconclusive.
Screening CN(C)CC(C)(O)c1ccc2c(c1)CN(C(=O)c1ccc(-n3cccn3)cc1)CCO2 (stereo not drawn) returned FMDV antiviral inactive.
Screening Cc1ccccc1-n1nc2c(c1NC(=O)c1ccc(Br)o1)CSC2 returned AmpC inh no detg inactive, AMA1 RON2 block inactive, Sm TGR inh 32µM, FMDV antiviral inactive and AmpC detergent inactive.
`O=C(CC1C(=O)NCCN1Cc1cccc(F)c1)NC1CCCCC1` (stereo not drawn) gave AmpC inh no detg inactive, AMA1 RON2 block inactive, Sm TGR inh 35µM, FMDV antiviral inactive and AmpC detergent inactive.
Cc1cc([N+](=O)[O-])nn1CC(=O)Nc1ccc(F)cc1 was read as AmpC inh no detg inactive, AMA1 RON2 block inactive, Sm TGR inh inactive, FMDV antiviral inactive and AmpC detergent inactive.
Cc1ccc(S(=O)(=O)NC(=O)Nc2nnc(C)s2)cc1 was read as AmpC inh no detg 0.4µM, AMA1 RON2 block inactive, Sm TGR inh inactive, FMDV antiviral inactive and AmpC detergent inactive.
CCOC(=O)N1CCN(c2ncnc3nc[nH]c23)CC1 was read as AmpC inh no detg 45µM, AMA1 RON2 block inactive, Sm TGR inh inactive, FMDV antiviral inactive and AmpC detergent inconclusive.
`C=CCOC(=O)C(=O)/C=C/c1ccc2c(c1)Cc1ccccc1-2` gave AmpC inh no detg inactive, AMA1 RON2 block inactive, Sm TGR inh inactive, FMDV antiviral inactive and AmpC detergent inactive.
O=[N+]([O-])/C(C(Cl)=C(Cl)Cl)=C(\Sc1ccccc1)N1CCCCC1 was read as AmpC inh no detg inactive, AMA1 RON2 block inactive, Sm TGR inh 13µM, FMDV antiviral inactive and AmpC detergent inactive.
For COc1ccc(CNC(=O)c2cccc(S(=O)(=O)N3CCCCC3)c2)cc1OC the results were AmpC inh no detg inactive, AMA1 RON2 block inactive, Sm TGR inh inactive, FMDV antiviral inconclusive and AmpC detergent inactive.
